Laboratory results as given in PubChem BioAssay AID2410 (Southern Research Specialized Biocontainment Screening …, 2010).
Out of some 2,500 compounds screened, about 2,100 (84%) were called active.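 How the source made its calls: active means toxic compounds, whose cell viability fell below 70% of untreated control cells; inactive means the rest.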 So high a share suggests a set chosen from earlier hits. A selection follows. Results with a measured potency or affinity are listed apart.

Assay: viability of uninfected HEp-2 cells – cell-based, HTS, cytotoxicity control for RSV inhibitor project, dose response (AID 2410);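 further: cells exposed to compound for six days before readout; 100% = median signal of untreated cell control wells on each plate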
Conditions: HEp-2 viability, luminescence, cytotoxicity counter-screen; series mostly up to 50 µM; viability: at the top concentration

| Compound | viability |
| --- | --- |
| COCCN(C(=O)CSc1nnc(-c2ccc(C)c(C)c2)o1)c1c(N)n(CC(C)C)c(=O)[nH]c1=O | 96.8% (inactive) |
| COc1ccc2[nH]c3c(=S)nc[nH]c3c2c1 | 94.1% (inactive) |
| c1ccc(N2CCN(Cc3nc4ccccc4[nH]3)CC2)nc1 | 91.6% (inactive) |
| CC(=O)Nc1ccc(NC(=O)C(C)OC(=O)c2ccccc2C(=O)c2ccc(Cl)c([N+](=O)[O-])c2)cc1 (configuration not stated) | 96.1% (inactive) |
| O=C(OCC(=O)N1CCCC1=O)c1ccc(Cl)cc1[N+](=O)[O-] | 88.1% (inactive) |
| COc1ccc(C(=O)NCC(=O)N/N=C/c2c(C)[nH]c3ccccc23)cc1OC | 86.3% (inactive) |
| COc1cc(O)cc(O)c1C(=O)/C=C/c1ccccc1 | 74.6% (inactive) |
| COc1ccc(C(CNC(=S)NCc2ccccc2)N2CCCC2)cc1 (configuration not stated) | 81.7% (inactive) |
| COC(=O)C1=C(C)N(Cc2ccccc2)C(=O)N[C@H]1c1ccc(Br)cc1 | 73% (inactive) |
| CC(=O)Nc1ccc(C(=O)OCc2ccc(Cl)cc2)cc1 | 90.8% (inactive) |
| COc1cccc(/C=N/N=C(\N)c2nonc2N)c1O | 85.2% (inactive) |
| COc1cc(/C=N/N=C(\N)c2nonc2N)cc(OC)c1OC | 110% (inactive) |
| C/C(N)=C(/C#N)C(=O)COC(=O)c1cccc(C)c1O | 107% (inactive) |
| C/C(N)=C(/C#N)C(=O)COc1ncnc2ccc(Br)cc12 | 104% (inactive) |
| C/C(N)=C(/C#N)C(=O)COc1ncnc2ccccc12 | 117% (inactive) |
| Cc1c(NC(=O)CN2C(=O)NC3(CCCCC3C)C2=O)cccc1[N+](=O)[O-] (configuration not stated) | 85.9% (inactive) |
| Fc1cccc(Nc2nc(-c3ccncc3)nc3ccccc23)c1 | 88.5% (inactive) |
| COc1ccc(/C(C)=N/NC(=O)CN(c2ccc(OC)cc2)S(=O)(=O)c2ccccc2)cc1 | 99.9% (inactive) |
| Cc1nc2nc(-c3ccccc3)nn2c(C)c1Cl | 87% (inactive) |
| O=C(c1cc(-c2ccc(Cl)cc2Cl)on1)N1CCOCC1 | 94.3% (inactive) |
| Cc1ccc(-c2nc(CCN3C(=O)c4ccccc4C3=O)cs2)cc1 | 87.1% (inactive) |
| Cc1ccc2c(n1)sc1c(-c3ccc(Br)cc3)c(C#N)c(N)nc12 | 78.3% (inactive) |
| Nc1ccc(Br)c2c1C(=O)c1ccccc1C2=O | 109% (inactive) |
| COc1ccc(N(C)C(=O)C2CCCN2S(=O)(=O)c2cccc3nsnc23)c(OC)c1 (configuration not stated) | 90.5% (inactive) |
| COc1ccc(NC(=O)c2cccs2)c([N+](=O)[O-])c1 | 97% (inactive) |
| COc1ccccc1CNC(=O)C1CCN(S(=O)(=O)c2cccc3nonc23)CC1 | 96.9% (inactive) |

| Compound | viability |
| --- | --- |
| C/C(NC(=O)c1cccc(F)c1)=C1/C(=O)C[C@@H]2[C@H]1C2(C)C | 110% (inactive) |
| C/C(N)=C(/C#N)C(=O)CN1C(=O)NC(Cc2c[nH]c3ccccc23)C1=O (configuration not stated) | 79.4% (inactive) |
| O=C(Nc1ccon1)c1sc2ccccc2c1Cl | 92.8% (inactive) |
| CS(=O)(=O)NNC(=O)c1cc2cc3ccccc3nc2s1 | 95.5% (inactive) |
| O=C(Nc1ccc(Cl)cc1)N1CCc2[nH]c3ccccc3c2C1 | 83.2% (inactive) |
| CCC(=O)Nc1nc(C)c(-c2csc(Nc3ccccn3)n2)s1 | 97.5% (inactive) |
| Cc1cc(Nc2cccc(Cl)c2)nc(-c2ccccc2O)n1 | 86% (inactive) |
| Cc1cc(Nc2cccc(F)c2)nc(-c2ccccc2O)n1 | 74.5% (inactive) |
| CC1CCCN(C(=O)COC(=O)c2ccc3[nH]c4c(c3c2)CCCC4)C1 (configuration not stated) | 79.3% (inactive) |
| Cc1cccc(C)c1N=Cc1c(O)n(-c2nccs2)c(=O)c2ccccc12 | 70.9% (inactive) |
| COc1ccccc1NCC(=O)Nc1cc(S(=O)(=O)N2CCOCC2)ccc1N1CCOCC1 | 97.8% (inactive) |
| Cc1ccnc(NC(=O)c2cccc(S(=O)(=O)N3CCN(c4ccccc4)CC3)c2)c1 | 86% (inactive) |
| O=C(NCc1ccccc1Cl)C1CCN(S(=O)(=O)c2cccc3nonc23)CC1 | 76.8% (inactive) |
| COc1ccc2o/c(=N\O)c(C(=O)Nc3ccccc3OC)cc2c1 | 86.3% (inactive) |
| COc1ccc(C(=O)N/C(=C/c2cccs2)c2nc3ccccc3[nH]2)cc1OC | 77.7% (inactive) |
| CSc1nc(N2CCOCC2)nc2ccc(C)cc12 | 94.1% (inactive) |
| O=C1c2ccccc2C(=O)N1CCCCN(C(=O)c1cc2ccccc2oc1=O)c1ccc(Cl)cc1 | 76.2% (inactive) |
| COc1ccccc1CNC(=O)C(NS(=O)(=O)c1cccc2nsnc12)C(C)C (configuration not stated) | 110% (inactive) |
| CCC(C)n1ncn(-c2ccc(N3CCN(c4ccc(OCC5COC(Cn6cncn6)(c6ccc(Cl)cc6Cl)O5)cc4)CC3)cc2)c1=O (configuration not stated) | 102% (inactive) |
| Brc1cnc(N2CCOCC2)nc1N1CCCCC1 | 72.1% (inactive) |
| CCOc1ccc(CNC(=O)CCCn2nc(CC)n3c(cc4occc43)c2=O)cc1 | 70.5% (inactive) |
| N#Cc1ccccc1Cn1c(=O)oc2ccccc21 | 94.8% (inactive) |
| COC(=O)c1ccc(Oc2nc(N3CCCCC3)nc(N3CCOCC3)n2)cc1 | 90.4% (inactive) |
| CCCCNC(=O)CC1N=C2c3ccccc3N=C(SCC(=O)Nc3ccc(OC)cc3)N2C1=O (configuration not stated) | 94.3% (inactive) |
| O=C(/C=C/c1ccc(O)c(O)c1)OC1C(O)CC(OC(=O)/C=C/c2ccc(O)c(O)c2)(C(=O)O)CC1O (configuration not stated) | 84.3% (inactive) |
| N#Cc1ccccc1NC(=O)c1ccc2c(Cl)c3c(nc2c1)CCCC3 | 96.1% (inactive) |
